Assay outcomes (PubChem BioAssay)
Shown are actives, neighbours in structure and some others; about 2.5% of the full set was active somewhere.
POLI inh: blocks human DNA polymerase iota activity | Pol iota fluorescent replication assay, 10 min | Potency, µM (series often up to 115 µM), without a hit: top-dose activity, negative = inhibition, actives largely listed as inhibitors | 390,000 compounds, 1% hits | AID 588590; note: potency is the fitted concentration of half-maximal effect
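Fluorescent replication assay read twice, at 0 min and 10 min after adding 50 nM (final) substrate. Enzyme (10 nM) and compounds were first incubated 15 min at room temperature; enzyme-free buffer wells were negative controls.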
L3MBTL1 block: inhibitors of human L3MBTL1; Q9Y468; Potency, µM (doses to about 57.1 µM), inactives show top-dose activity, negative = inhibition, hits mostly inhibitors; 230,000 compounds, 0.66% hits; AlphaScreen L3MBTL1–H3K9me1 peptide binding; note: potency is the fitted concentration of half-maximal effect; % is set by controls: 0 for no effect and ±100 for the full control effect; nearly all actives have a fitted effect of over 60% in size
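AlphaScreen assay: L3MBTL1 (50 nM final) was preincubated 30 min at room temperature with biotinylated H3(1-15)K9me1 peptide (75 nM final), then 30 min with library compounds; streptavidin donor and nickel chelate acceptor beads (10 ug/mL final) added, 30 min dark.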
APE1 inh-1: APE1 (human) endonuclease inhibition | recombinant APE1, TAMRA/BHQ-2 abasic DNA cleavage fluorescence | Potency, µM (doses to about 65.8 µM), for inactives: top-dose activity change, negative = inhibition, actives largely listed as inhibitors | 350,000 compounds, 0.35% hits | AID 2517;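 note: potency is the fitted concentration of half-maximal effect; plate controls were vehicle for no effect and reference inhibitor for full effect; nearly all actives have a fitted effect of over 55% in size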
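APE1 at 0.75 nM final was preincubated with compound 15 min at room temperature, then 50 nM double-stranded THF abasic-site substrate (5'-TAMRA/3'-BHQ-2) was added. Fluorescence (ex 525/em 598 nm) was read kinetically; third-minus-first read gave activity.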
Pol eta inh-1: DNA polymerase eta (human) inhibition. Q9Y253. recombinant Pol eta, fluorescent DNA replication assay. Potency, µM (series often up to 114 µM), inactives show at the top dose activity change, negative = inhibition, usual class: inhibitors. 390,000 compounds, 1.2% hits. AID 588591; note: potency is the fitted concentration of half-maximal effect; % is set by controls: 0 for no effect and ±100 for the full control effect
Target sequence (Q9Y253 whole entry, looked up): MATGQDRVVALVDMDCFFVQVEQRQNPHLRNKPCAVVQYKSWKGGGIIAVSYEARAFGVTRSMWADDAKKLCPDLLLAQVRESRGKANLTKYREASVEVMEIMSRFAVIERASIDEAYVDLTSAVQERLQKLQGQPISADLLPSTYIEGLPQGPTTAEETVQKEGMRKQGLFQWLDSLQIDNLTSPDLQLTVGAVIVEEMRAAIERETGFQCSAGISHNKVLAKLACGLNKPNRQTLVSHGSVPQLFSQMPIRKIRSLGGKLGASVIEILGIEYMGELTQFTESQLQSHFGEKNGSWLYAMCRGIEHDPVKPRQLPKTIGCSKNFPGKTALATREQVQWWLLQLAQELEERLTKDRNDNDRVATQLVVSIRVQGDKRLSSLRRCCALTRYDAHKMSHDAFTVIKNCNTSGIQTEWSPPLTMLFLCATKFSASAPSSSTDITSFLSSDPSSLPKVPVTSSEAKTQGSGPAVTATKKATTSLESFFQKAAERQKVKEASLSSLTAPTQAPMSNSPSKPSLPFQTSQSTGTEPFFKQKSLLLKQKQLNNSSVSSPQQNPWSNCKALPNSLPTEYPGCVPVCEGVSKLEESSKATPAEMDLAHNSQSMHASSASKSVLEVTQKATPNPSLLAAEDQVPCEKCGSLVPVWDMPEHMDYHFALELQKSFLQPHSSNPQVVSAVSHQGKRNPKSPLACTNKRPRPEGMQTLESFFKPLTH
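Fluorescent replication assay: 50 nM final substrate added after a 15 min room-temperature compound preincubation with 10 nM enzyme. Signal taken at 0 min and again at 10 min.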
Pol kappa inh-1: blocks human DNA polymerase kappa activity. AID 588579. Potency, µM (titrated, usually from 107 µM), for the others: at the highest dose activity, negative = inhibition, most hits filed as inhibitors. purified Pol kappa, fluorescent DNA synthesis assay, 10 min. 400,000 compounds, 0.53% hits; note: potency is the fitted concentration of half-maximal effect; % is set by controls: 0 for no effect and ±100 for the full control effect
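10 nM Pol kappa was preincubated with compounds for 15 min at room temperature. Reaction started with 50 nM (final) substrate. Fluorescence read kinetically at 0 and 10 min.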
Pol beta inh-1: inhibitors of human DNA polymerase beta | P06746 | Pol beta primer extension/strand displacement, fluorescence kinetic | Potency, µM (top dose mostly 114 µM), inactives show at the highest dose activity change, negative = inhibition, actives largely listed as inhibitors | 340,000 compounds, 1.3% hits | AID 485314; note: potency is the fitted concentration of half-maximal effect; % is set by controls: 0 for no effect and ±100 for the full control effect
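Pol beta (10 nM) was preincubated with compound for 15 min at room temperature. The reaction was then started with 50 nM substrate and read immediately and after a further 10 min at room temperature.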
DNA dye displace: displaces fluorescent dye from DNA, flagging APE1 artifacts; shares compounds with APE1 inh-1; DNA fluorescent dye displacement counterscreen, fluorescence; Potency, µM (doses to about 28.5 µM), without a hit: at the top dose activity change, negative = inhibition, most hits filed as inhibitors; 480 compounds, 7% hits;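 note: loss of thiazole orange fluorescence as the dye is displaced from duplex DNA; potency is the fitted concentration of half-maximal effect; 0% = ThO with dsDNA and no compound and -100% = ThO without dsDNA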
Endo IV inh: Endo IV (E. coli) inhibition counter-screen; shares compounds with APE1 inh-1; E. coli Endo IV, fluorogenic AP-site DNA cleavage; Potency, µM (series often up to 27.1 µM), for the others: at the top dose activity change, negative = inhibition, usual class: inhibitors; 560 compounds, 4% hits;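 note: potency is the fitted concentration of half-maximal effect; plate controls were uninhibited enzyme wells for no effect and no enzyme buffer wells for full effect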
APE1 inh-2: APE1 (human) endonuclease inhibition, confirmation; shares compounds with APE1 inh-1; 750 compounds, 44% hits; purified APE1, fluorogenic abasic-site DNA cleavage; Potency, µM (titrated, usually from 57.1 µM), for the others: at the top dose activity change, negative = inhibition, usual class: inhibitors; note: potency is the fitted concentration of half-maximal effect; % is set by controls: 0 for no effect and ±100 for the full control effect; nearly all actives have a fitted effect of over 30% in size
APE1 FP inh: compounds that displace a DNA probe from human APE1 | Potency, µM (top dose mostly 28.5 µM), for the others: top-dose activity, negative = inhibition, usual class: inhibitors | 480 compounds, 7% hits | APE1 binding to TAMRA-labelled double-stranded DNA, fluorescence polarization displacement | AID 2573 | shares compounds with APE1 inh-1; note: potency is the fitted concentration of half-maximal effect; % is set by controls: 0 for no effect and ±100 for the full control effect
Pol beta inh-2: Validate hits inhibiting human DNA polymerase beta; 250 compounds, 87% hits; Potency, µM, hits mostly inhibitors; shares compounds with Pol beta inh-1; Pol beta primer extension/strand displacement, fluorescence kinetic; AID 540280; calls by dose curve; note: potency is the fitted concentration of half-maximal effect
Klenow inh: Klenow polymerase inhibition, pol beta selectivity check | shares compounds with Pol beta inh-1 | Klenow exo- polymerase counter-screen, fluorescent DNA substrate | activity change, negative = inhibition, % at 57.1 µM | 250 tested, under 10 active
HIV RT counter: inhibits HIV-1 reverse transcriptase in counter-screen | activity % (negative = inhibition, positive = activation), % at 57.1 µM | HIV-1 RT polymerase activity, counter-screen | 250 tested, under 10 active | shares compounds with Pol beta inh-1
POLB valid: validation of human DNA polymerase beta inhibitors; shares compounds with Pol beta inh-1; radiolabeled primer extension gel assay, phosphorimager; inhibition, % at 10 µM; 110 compounds, 91% hits; AID 540325;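 active = inhibition at 10 µM of 30% or more; inconclusive = no clear call, values can overlap the other calls; inactive = inhibition at 10 µM under 30%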
Pol kappa inh-2: Pol kappa (human) inhibition, cherry-pick confirmation. shares compounds with Pol eta inh-1. purified Pol-kappa, fluorescent strand-displacement substrate. Potency, µM, hits mostly inhibitors. 920 compounds, 76% hits; note: potency is the fitted concentration of half-maximal effect
Pol eta inh-2: Pol eta (human) inhibition, cherry-pick confirmation | shares compounds with Pol eta inh-1 | Pol eta primer extension, TAMRA/BHQ fluorescence, 10 min | Potency, µM, actives largely listed as inhibitors | 2,600 compounds, 64% hits; note: potency is the fitted concentration of half-maximal effect
Numbers without * were called inactive; ? = inconclusive; nt = not tested or not shown; [ ] = another dose, or the depositor's remark. Unless noted, calls come from the whole dose curve; as a rule, active = well fitted curve in the direction sought with a large enough effect; inconclusive = small, poorly fitted or top-dose-only effect, or another doubt; inactive = no such curve, though single readings can be large; an effect the other way counts as inactive or inconclusive.

SMILES	POLI inh	L3MBTL1 block	APE1 inh-1	Pol eta inh-1	Pol kappa inh-1	Pol beta inh-1	Pol beta inh-2	Klenow inh	HIV RT counter	others
NC(=S)NN=C1c2ccccc2-c2ccccc21	-28%	nt	18%	-7%	-4%	2%	nt	nt	nt
CCOC(=O)Cc1csc(NC(=O)Cc2cccs2)n1	?	?	?	18µM*	?	14µM*	?	-5	15
Cc1c2cnn(CC(=O)Nc3c(F)c(F)cc(F)c3F)c(=O)c2c(C)n1Cc1ccc(F)cc1	nt	-2%	-7%	nt	nt	8.9µM*	25*	-33	-6	POLB valid=100*
CCN1/C(=C/C=C/C=C/C=C/c2sc3ccccc3[n+]2CC)Sc2ccccc21	?	nt	-31%	-16%	-2%[60.1 µM]	-10%	nt	nt	nt
CCOCCCNC(=O)NC(CCC(C)C)c1c(-n2cccc2)sc2c1CCN(C)C2 (stereo not drawn)	-24%	nt	nt	-10%	-12%	-24%	nt	nt	nt
c1cncc(-c2nc(-c3ccco3)cs2)c1	?	nt	25µM*	8%	-37%	7%	nt	nt	nt	DNA dye displace=-10%;Endo IV inh=0%;APE1 inh-2=-10%[24.4 µM];APE1 FP inh=?
CCOC(=O)c1sc2nc3c(SCCC(=O)O)cc(C(=O)c4cc(OC)ccc4O)cn3c(=O)c2c1C	?	?	1.6µM*	11µM*	-43%	2.8µM*	6.3*	-25	22	DNA dye displace=?;Endo IV inh=11%;APE1 inh-2=2.2µM*;APE1 FP inh=?
Cc1ccc2oc(C(=O)Nc3ccc(S(=O)(=O)Nc4nc(C)cc(C)n4)cc3)cc(=O)c2c1	?	nt	nt	-5%	-28%	1%	nt	nt	nt
COc1ccc(OC)c(NC(=O)c2cc(-c3ccc(C)cc3O)n[nH]2)c1	7%	nt	10%	-10%	-4%	?	nt	nt	nt
CCn1c(SCC(=O)N/N=C/c2ccc(C)s2)nc2ccccc21	-3%	3%	24%	-13%	-7%	26%	nt	nt	nt
C(=N\Nc1ccc2nncn2n1)/c1ccco1	150%	nt	5%	-19%	-9%	-25%	nt	nt	nt
Cc1ccc(S(=O)(=O)c2c(Nc3ccc(C)c(C)c3)sc(C(=O)c3ccc4c(c3)OCO4)c2N)cc1	-8%	nt	nt	-5%	-7%[60.1 µM]	20%	nt	nt	nt
O=C(/C=C/c1ccc(C(F)(F)F)cc1)OC(C(=O)NC1CC1)c1ccccc1 (stereo not drawn)	-20%	nt	nt	nt	-15%	nt	nt	nt	nt
O=C(CSc1nc(-c2ccccc2)nc2ccc(F)cc12)Nc1cccc(C(=O)O)c1	?	nt	2%	79µM*	-25%	?	nt	nt	nt	APE1 inh-2=-31%;Pol kappa inh-2=?
NC(=O)c1ccc2c(=O)n3c(-c4cc(Cl)c(N)c(Cl)c4)csc3nc2c1	50µM*	nt	-4%	?	-2%	?	nt	nt	nt	APE1 inh-2=-26%
COc1cc(NC(=O)c2cc3c(s2)-c2ccccc2OC3)cc(OC)c1OC	10%	nt	nt	-26%	-10%	8%	nt	nt	nt
COc1ccc(CCn2c(O)cc3nn(-c4nc5ccccc5s4)c(=O)c-3c2C)cc1	?	?	32µM*	50µM*	22µM*	1.8µM*	?	-32	36	DNA dye displace=?;Endo IV inh=9%;APE1 inh-2=16µM*;APE1 FP inh=4%;POLB valid=97*
O=C(CSc1nc2scc(-c3ccco3)c2c(=O)n1-c1ccccc1)NCC1CCCO1 (stereo not drawn)	40µM*	?	?	?	-41%	11µM*	?	-33	25	POLB valid=70*
O=C1NC(=S)SC1=C1CCCC1	?	nt	10µM*	20µM*	14µM*	22µM*	nt	nt	nt	DNA dye displace=5%;Endo IV inh=61%;APE1 inh-2=?;APE1 FP inh=-4%;Pol eta inh-2=?
Cc1ccnc(NS(=O)(=O)c2ccc(NC(=O)c3cc(-c4ccccc4)nc4ccccc34)cc2)n1	-3%	-8%	-9%	12%	-9%	28%	nt	nt	nt
Cc1cc2oc(C(=O)Nc3ccc(S(=O)(=O)Nc4nccs4)cc3)cc(=O)c2cc1Cl	?	?	6%	20µM*	-75%	13µM*	14*	-29	18	Pol eta inh-2=76*
O=S(=O)(c1cccc(Cl)c1)N1CCN(c2nc(-c3cccs3)nc3ccccc23)CC1	28%	nt	nt	nt	3%	nt	nt	nt	nt
COc1cc(O)cc2cc3c(c(O)c12)C(=O)CC(C)(O)O3 (stereo not drawn)	?	nt	?	45µM*	?	50µM*	nt	nt	nt	DNA dye displace=19%;Endo IV inh=5%;APE1 inh-2=14µM*;APE1 FP inh=?;Pol eta inh-2=?
Cc1sc2ccccc2[n+]1CCC[n+]1c(C)sc2ccccc21	?	nt	nt	nt	-19%	nt	nt	nt	nt
COc1ccc(-c2nn(C)c3sc(C(=O)NCc4ccco4)cc23)cc1OC	?	nt	5%	?	-15%	13µM*	14*	-5	26
